Measurements from PubChem BioAssay AID492956 (The Scripps Research Institute Molecular Screening Center, 2010).
The campaign covered roughly 340,000 compounds. About 3,300 (0.97%) were called active.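 How the source made its calls: active means inhibition above the mean over all tested compounds plus 3 SD (cut at about 30% in these data); inactive means the rest.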 Only a selection was taken, and actives are over-represented in it overall.

Molecular target: Platelet-activating factor acetylhydrolase 2, cytoplasmic (Homo sapiens) (UniProt Q99487)
Test: inhibition of cytoplasmic PAF acetylhydrolase 2 – biochemical, fluorescence polarization, human, primary screen (AID 492956);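 further: inhibitors block probe labeling of enzyme so polarization drops; 0% = enzyme with DMSO and 100% = wells lacking PAFAH2 protein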
Conditions: recombinant PAFAH2, FP-rhodamine activity probe, at 3.39 µM, active compounds read high

inhibition, inactive:
CCc1cc(=O)oc2c(C)c(OCC(=O)N3CC[C@@]4(O)CCCC[C@H]4C3)ccc12 -2.6%
Cc1cc(=O)oc2c3c(cc(OCC(=O)NCCC(=O)N[C@@H](C)C(=O)O)c12)OC(C)(C)CC3 6.3%
O=C(CSC1=Nc2ccccc2C2=NC(c3ccccc3)C(=O)N12)NCC1CCCO1 (stereo not drawn) 7.84%
CCN(C(=O)CSc1nnnn1-c1ccc(OC)cc1)C1CCS(=O)(=O)C1 (stereo not drawn) 4.1%
COC(=O)C1=C(C(=O)OC)C(c2cc([N+](=O)[O-])ccc2O)c2sc(=O)[nH]c2S1 (stereo not drawn) 11.7%
Cc1ccc(NS(=O)(=O)c2cn(C)c(=O)n(C)c2=O)c(C)c1 1.4%
CCN(CC)S(=O)(=O)c1ccc2nc(CSc3nnnn3-c3ccc(O)cc3)[nH]c2c1 -3.11%
Nc1nnnn1/N=C/c1cc([N+](=O)[O-])ccc1O -12.5%
Cc1c2cn[nH]c(=O)c2c(C)n1Cc1ccc(F)cc1 -4.15%
CCOc1ccc(NC(=O)C2CCN(C(=O)N3CCOc4ccccc43)CC2)cc1 -3.71%
N/C(=N\OS(=O)(=O)c1cccc([N+](=O)[O-])c1)c1ccncc1 -0.37%
O=C1NCC(Nc2ccccc2)C(=O)N1 (stereo not drawn) 7.66%
CC(=O)NC12CC3CC(C1)CC(C(=O)N1CCN(S(=O)(=O)c4cccs4)CC1)(C3)C2 17.5%
CCN(CC)CCn1c2ccc(Cl)cc2c2nc(C)sc21 -2.76%
Cc1ccc(S(=O)(=O)NCC(=O)N2CCOCCOCCOCCOCC2)cc1 -0.46%
C=CCn1cnc2scc(-c3ccccc3)c2c1=O -1.85%
O=C(CC1Sc2ccccc2NC1=O)NNc1ccc(Cl)c(Cl)c1 (stereo not drawn) 6.55%
O=c1cccc(-c2ccc(Br)cc2)o1 1.7%
O=c1cc(O)c(-c2cccc(C(F)(F)F)c2)c(Cl)[nH]1 -1.33%
COc1cc(OC)c2c(-c3cccc(-c4cccc(N)c4)c3)cc(=O)oc2c1 4.97%
CCC1(C)N(O)C(C)(C)C(c2ccc(OC)cc2)=[N+]1[O-] (stereo not drawn) 2.06%
Cc1ccc(C)c(S(=O)(=O)Nc2cc(C)on2)c1 0.2%
COC(=O)CCSc1nccn1Cc1ccccc1 3.07%
Cc1cc(=O)n(C)c(=O)n1CCCNc1ccccc1 -0.72%
CC(N=Cc1nc(-c2ccccc2)oc1O)c1ccccc1 (stereo not drawn) 21%
Cc1cc(C)n2nc(C(=O)OCC(=O)N(CCC#N)c3ccc(F)cc3)nc2n1 -0.66%

inhibition, active:
O=C(COC(=O)c1cccs1)Nc1ccccc1Cl 73.2%
COCC1CCN(C(=O)c2ccc3oc(Cc4ccccc4)nc3c2)C1 (stereo not drawn) 58.9%
CC(C)CNC(=O)COC(=O)/C=C/c1ccccc1[N+](=O)[O-] 72.8%
O=C(COC(=O)C1CC2C=CC1C2)Nc1ccccc1 (stereo not drawn) 77.7%
O=c1ccc2c(-c3ccccc3S(=O)(=O)O)c3ccc(O)c(O)c3oc-2c1O 74.3%
Cc1oc2cc(Br)c(O)c(Br)c2c1C(=O)c1ccccc1 59.6%
O=C(COC(=O)c1ccco1)Nc1ccc(Cl)cn1 45.5%
